An excerpt weighted towards active compounds, which were near 1.2% of everything screened.
MEP2-GFP yeast: modulators of TOR pathway MEP2-GFP in S. cerevisiae; S. cerevisiae MEP2-GFP strain, flow cytometry GFP, 3 h; 100% = DMSO control level; GFP response vs DMSO, % at 10 µM; 330,000 tested, 0.51% active;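 active = GFP response versus DMSO above a set limit, roughly screen mean plus 3 SD, cut at about 180% in these data; inconclusive = fewer than 70 cells counted for a yeast strain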;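 also: median GFP fluorescence of the barcode-gated MEP2-GFP cells per well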
Pemphigus Ab inh: inhibitors of pemphigus antibody binding to human desmoglein-3; P32926; DSG3-coupled beads, scFv-anti-DSG3-GFP binding, flow cytometry; active compounds read low; binding (percent of control), % at 10 µM; 310,000 tested, 0.48% active;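 active = binding more than 3 SD below its plate's average and above zero; inconclusive = below that plate limit but binding exactly zero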;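 also: hits lower antibody fragment binding to DSG3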
LAP4 TOR yeast: yeast TOR pathway LAP4-GFP modulation; S. cerevisiae LAP4-GFP multiplex, flow cytometry GFP, 3 h; median GFP as percent of DMSO wells; GFP response vs DMSO, % at 10 µM; 320,000 tested, 0.34% active;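 active = GFP response vs DMSO above a set limit, about the screen mean plus 3 SD, cut at about 150% in these data; inconclusive = under 70 cell events counted for the yeast strain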
RPL19A-GFP yeast: alters RPL19A-GFP fluorescence in TOR pathway yeast screen; S. cerevisiae RPL19A-GFP strain, flow cytometry, 3 h; active compounds read low; percent response vs DMSO, % at 10 µM; 330,000 tested, 0.3% active; AID 2025;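 active = percent response vs DMSO below 50%; inconclusive = fewer than 70 events counted for the yeast strain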;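 also: median channel GFP fluorescence of the barcoded RPL19A-GFP strain; ratio of sample median GFP to plate DMSO average so 100% = DMSO; lower means less RPL19A-GFP as with rapamycin TOR inhibition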
CIT2-GFP yeast: yeast TOR pathway CIT2-GFP modulation | S. cerevisiae CIT2-GFP strain, flow cytometry, 3 h; 100 means same as DMSO wells | GFP response vs DMSO, % at 10 µM | 320,000 tested, 0.065% active;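 active = GFP response relative to DMSO above a set limit, near the screen mean plus 3 SD, cut at about 150% in these data; inconclusive = Fewer than 70 cells measured for a yeast strain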;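 also: ratio of well median GFP fluorescence to mean of DMSO wells on the plate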
AGP1 TOR yeast: yeast TOR pathway AGP1-GFP modulation | S. cerevisiae AGP1-GFP multiplex flow cytometry, 3 h; GFP as percent of DMSO wells | GFP response vs DMSO, % at 10 µM | AID 2066 | 320,000 tested, 0.02% active;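 active = GFP response relative to DMSO above a set limit, near screen average plus 3 SD, cut at about 150% in these data; inconclusive = fewer than 70 cells counted for the yeast strain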;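 also: median GFP channel fluorescence of the gated AGP1 strain per well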
LAP4-GFP pick2: yeast LAP4-GFP modulation, second cherry pick. S. cerevisiae LAP4-GFP strain, flow cytometry GFP, 3 h. GFP response vs DMSO, % at 10 µM. 590 tested, 20% active. shares compounds with LAP4 TOR yeast;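 active = GFP signal as percent of the solvent control above about 150%, meaning raised reporter expression, limit read from the data; inconclusive = fewer than 70 cells counted in the well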;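 also: ratio of well median GFP fluorescence to plate DMSO mean so 100% = DMSO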
MEP2-GFP pick2: reconfirmed MEP2-GFP TOR pathway modulator in yeast. shares compounds with LAP4 TOR yeast. S. cerevisiae MEP2-GFP strain, flow cytometry GFP, 3 h. GFP response vs DMSO, % at 10 µM. 590 tested, 10% active;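 active = GFP signal above 150% of the solvent control wells, that is a rise of more than half; inconclusive = fewer than 70 yeast cells counted in the well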;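 also: median channel GFP fluorescence of all gated yeast cells per well; ratio of median GFP to plate DMSO average so 100% = DMSO level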
RPL19A GFP CP2: second confirmation of modulators of TOR reporter RPL19A-GFP in yeast | shares compounds with LAP4 TOR yeast | S. cerevisiae RPL19A-GFP strain, flow cytometry GFP, 3 h; active compounds read low; 100% means same as DMSO wells | GFP response vs DMSO, % at 10 µM | 590 tested, 3% active | AID 2623;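 active = under 65% GFP response relative to DMSO; inconclusive = yeast strain with under 70 measured events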;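 also: median GFP channel fluorescence per well over the all cells gate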
CIT2-GFP pick2: reconfirmed modulator of CIT2-GFP TOR reporter in yeast; S. cerevisiae CIT2-GFP strain, flow cytometry GFP, 3 h; DMSO control wells read 100%; GFP response vs DMSO, % at 10 µM; 590 tested, 8% active; shares compounds with LAP4 TOR yeast;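 active = GFP response vs DMSO above about 150%, limit read from the data; inconclusive = fewer than 70 events counted for a yeast strain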;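 also: median green fluorescence per well over all gated yeast cells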
AGP1 GFP CP2: yeast AGP1-GFP TOR reporter modulation, second cherry pick; shares compounds with LAP4 TOR yeast; 590 tested, under 10 active; percent response vs DMSO, % at 10 µM; S. cerevisiae AGP1-GFP strain, flow cytometry GFP, 3 h;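 active = over 150 percent of DMSO response; inconclusive = yeast strain measured with under 70 events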;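 also: median GFP channel fluorescence over all cells without mother daughter split; sample median GFP divided by mean DMSO control so 100% equals DMSO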
Yeast autofluor: compound is autofluorescent in yeast s288c cells; AID 2757; 610 tested, under 10 active; S. cerevisiae s288c, 520 nm autofluorescence, flow cytometry, 3 h; active compounds read high; zero means same as solvent-only cells; fluorescence change (kMESF span) at 33 µM; shares compounds with LAP4 TOR yeast;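 active = fluorescence span over the dose series, or activity score, above about 33, limit read from the data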
* hit, by the source's call; u = inconclusive; x = not tested or not shown.

SMILES	MEP2-GFP yeast	Pemphigus Ab inh	LAP4 TOR yeast	RPL19A-GFP yeast	CIT2-GFP yeast	AGP1 TOR yeast	LAP4-GFP pick2	MEP2-GFP pick2	RPL19A GFP CP2	CIT2-GFP pick2	AGP1 GFP CP2	others
Cc1ccccc1[C@@]1(C)ON(c2ccccc2C(F)(F)F)C1=O	83	100	100	88	91	84	125	106	104	113	101	Yeast autofluor=-0.2
Cc1cc(=O)n2c3c(sc2n1)C(=O)N(Cc1ccccc1)C3=O	87	x	194*	88	69	79	x	x	x	x	x	Yeast autofluor=1
CCOC(=O)c1ccc(NC(=O)Nc2ncc(Cl)cc2Cl)cc1	89	x	79	63	81	62	97	112	65	100	66
COc1ccc2c(c1)S/C(=C\C(=O)c1ccncc1)N2C	103	98	106	56	68	56	97	114	62*	100	67	Yeast autofluor=0.81
O=C(C#Cc1ccccc1)c1ccco1	128	91	153*	88	77	101	156*	165*	85	128	118	Yeast autofluor=0.61
COc1ccc(NC(=O)CN(C)C(=O)c2cc(-c3ccco3)nc3ccccc23)cc1	101	92	107	99	100	110	x	x	x	x	x
Cc1ccc(-c2cc(N)nc(-c3ccccc3)c2)cc1	91	102	73	94	82	85	x	x	x	x	x
CC1=C(c2ccccc2)C(O)(c2ccccc2)C(C)C1=O (configuration not stated)	x	118	x	x	x	x	x	x	x	x	x
O=C1NC(=Nc2ccccc2Cl)S/C1=C\c1cccc([N+](=O)[O-])c1	82	101	152*	89	79	71	142	98	92	121	83
CCCOc1ccc(/C(O)=C2/C(=O)C(=O)N(c3cc(C)on3)C2c2ccc(C(=O)OC)cc2)cc1 (configuration not stated)	103	u	85	103	x	100	x	x	x	x	x
Oc1cc(-c2ccc(N3CCCCC3)nc2)cc2cccnc12	115	86	164*	92	97	87	117	119	103	99	98	Yeast autofluor=0.5
O=c1[nH]c2ccc(NS(=O)(=O)c3ccc([N+](=O)[O-])cc3)cc2[nH]1	98	97	97	95	102	99	x	x	x	x	x
CCOc1ccc(C=NNC(=O)c2cccc3ccccc23)cc1OCC	x	97	x	x	x	x	x	x	x	x	x
COCCCN(Cc1cc(OC)c(OC)c(OC)c1)C(=S)Nc1cccc(SC)c1	x	104	x	x	x	x	x	x	x	x	x
CCc1ccc(C(=O)/C=C/c2ccc([N+](=O)[O-])o2)cc1	185*	93	215*	99	155*	78	x	x	x	x	x	Yeast autofluor=4.2
CCCOc1ccc(C(=O)NNC(=S)NC(=O)c2ccco2)cc1	110	113	154*	112	111	113	x	x	x	x	x	Yeast autofluor=1.1
c1ccc(-c2csc3ncnc(N4CCN(Cc5ccc6c(c5)OCO6)CC4)c23)cc1	103	u	88	99	102	94	x	x	x	x	x
Cc1nn2c(-c3ccco3)nnc2c2ccccc12	90	97	86	64	76	61	93	93	66	95	67
O=C(Nc1ccc(Cl)cc1Cl)c1cccc(N2C(=O)C=CC2=O)c1	102	75	184*	64	87	90	x	x	x	x	x	Yeast autofluor=1.5
Fc1ccc(CSc2ccc(-c3ccc4c(c3)OCO4)nn2)cc1	107	x	105	110	101	103	x	x	x	x	x
COc1ccc(-c2cc(C)no2)cc1S(=O)(=O)N1CCCN(Cc2ccc(F)cc2)C1	129	100	87	52	103	73	100	100	99	104	98
Cc1ccnc(N2C(=O)c3cccc4c([N+](=O)[O-])ccc(c34)C2=O)c1	312*	88	232*	111	181*	75	x	x	x	x	x	Yeast autofluor=6.2
CC(=O)N1CCC2(CC1)C(C#N)=C(N)Oc1n[nH]c(C)c12	102	x	102	100	106	104	x	x	x	x	x
CCCCOc1ccc(C(=O)N(Cc2ccco2)C2CCS(=O)(=O)C2)cc1 (configuration not stated)	108	x	101	101	103	100	x	x	x	x	x
CCOC(=O)C1CCc2c(ccc3ccccc23)N1CCC#N (configuration not stated)	x	102	x	x	x	x	x	x	x	x	x
COc1ccc(C2OC34CCCCC3C(C#N)(C#N)C2(C#N)C(=N)O4)cc1 (configuration not stated)	139	u	93	63	80	32	94	96	100	106	96
COc1cccc(N2CN(CCc3ccccc3)CNC2=S)c1	118	106	106	104	94	98	x	x	x	x	x
CCN(C(=O)COC(=O)/C=C/c1ccc(C)o1)c1c(N)n(Cc2ccccc2)c(=O)[nH]c1=O	x	92	x	x	x	x	x	x	x	x	x
CC(C)CC1C(=O)N(Cc2cn(CCC3OCCO3)nn2)CCS(=O)(=O)N1Cc1ccc(-c2ccc(Cl)c(Cl)c2)cc1 (configuration not stated)	x	101	x	x	x	x	x	x	x	x	x

Bioassay records from PubChem.
